Reference: PubChem BioAssay (EPA / NIEHS)
Values joined by “and” are separate entries in the source; they are usually repeats but may differ in a detail not shown here. Equal entries are not always repeated. Results filed as inconclusive are left out. More than one record can exist for a structure, and the calls need not agree. Active and inactive are the calls of the source. Rule for the calls, unless noted: active = hit-call score of the fitted dose curve at least 0.9, where 1 is the maximum; inconclusive = response in the unintended direction; inactive = score below 0.9.

What was measured:
[1] = TOX21_p53_BLA_p3_viability: Viability Assessment in the Tox21 HCT-116 p53 Agonism Beta-lactamase Assay, Phase 3 (AID 2283593);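 note: cells exposed to compound for 16 h before reading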
In short: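 HCT116 cells, 4000/well, dosed 5 h after plating by pin transfer (217-fold dilution from DMSO stock) and incubated 16 h at 37C, 5% CO2. Viability read as ATP luminescence with CellTiter-Glo after 30 min at room temperature.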

[2] = biological target: Cellular tumor antigen p53 (Homo sapiens) (UniProt P04637); assay: TOX21_p53_BLA_p4_ratio: Tox21 HCT-116 p53 Agonism Beta-lactamase Assay, Ratio, Phase 4 (AID 2283601)
In short: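 HCT-116 p53 beta-lactamase reporter cells (4000/well) preincubated 5 h, then compound (217-fold dilution of DMSO stock) for 16 h at 37C. CCF4-AM substrate added 2 h at room temperature; 460/530 nm emission ratio fitted upward versus DMSO.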

[3] = TOX21_p53_BLA_p4_viability: Viability Assessment in the Tox21 HCT-116 p53 Agonism Beta-lactamase Assay, Phase 4 (AID 2283597);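 note: hits lower the luminescence signal meaning cytotoxicity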
In short: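 Viability is taken as cellular ATP: after 16 h compound exposure of HCT116 cells and a 2 h room-temperature CCF4-AM substrate step, CellTiter-Glo reagent is added and luminescence is measured 30 min later.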

[4] = biological target: Cellular tumor antigen p53 (Homo sapiens) (UniProt P04637); assay: TOX21_p53_BLA_p5_ratio: Tox21 HCT-116 p53 Agonism Beta-lactamase Assay, Ratio, Phase 5 (AID 2283599)
In short: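 HCT-116 p53-bla cells (4000/well) plated 5 h, dosed with compound (217-fold DMSO dilution) for 16 h at 37 C; CCF4-AM substrate 2 h at room temperature. Activity is the 460/530 nm emission ratio (405 nm excitation), fitted in gain-of-signal direction versus DMSO.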

[5] = TOX21_p53_BLA_p5_viability: Viability Assessment in the Tox21 HCT-116 p53 Agonism Beta-lactamase Assay, Phase 5 (AID 2283600)
In short: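 Viability is taken from cellular ATP content, measured by luciferase luminescence in the same wells after the beta-lactamase ratio read. Cells are seeded at 4000 per well and exposed to DMSO-dissolved compounds, diluted 217-fold, for 16 h.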

[6] = biological target: Cellular tumor antigen p53 (Homo sapiens) (UniProt P04637); assay: TOX21_p53_BLA_p3_ratio: Tox21 HCT-116 p53 Agonism Beta-lactamase Assay, Ratio, Phase 3 (AID 2283596)
In short: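 Cells were seeded at 4000/well, rested 5 h at 37C, then dosed with DMSO compound solutions (217-fold dilution) for 16 h. CCF4-AM substrate was loaded for 2 h at room temperature, and the 460/530 nm emission ratio was fitted for gain of signal versus DMSO.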

[7] = TOX21_TRB_BLA_Antagonist_Followup_viability: Viability Assessment in the Tox21 Thyroid Hormone Receptor beta Antagonism Beta-lactamase (BLA) Follow-Up Assay (AID 2283961)
In short: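 Cytotoxicity is measured in parallel with the antagonist-mode TRβ beta-lactamase screen, using ATP-coupled luciferase luminescence. Engineered HEK293T cells are treated for 18 h with 11-point compound series in triplicate.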

[8] = CCTE_Harrill_HTTr_Viability_MCF7: CCTE's 6-hour Cell Viability Assessment for the High-Throughput Transcriptomics (HTTr) Platform, in MCF-7 cells cultured in DMEM + 10% fetal bovine serum, Harrill Lab (AID 2284010; active = hit-call score of the fitted dose curve at least 0.9, where 1 is the maximum; inactive = score below 0.9)
In short: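 Propidium iodide exclusion, imaged by high-content analysis, gauged viability after a six-hour exposure across eight concentrations. Cells were MCF-7 grown in DMEM with 10% fetal bovine serum; fits run in both directions against DMSO.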

[9] = CCTE_Harrill_HTTr_CellCount_MCF7: CCTE's Cell Proliferation Assessment for the High-Throughput Transcriptomics (HTTr) Platform, Harrill Lab (AID 2284012);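 note: cells exposed to compound for six hours; intended direction is loss of nuclei count meaning fewer cells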
In short: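 Cell count from high-content imaging of Hoechst-labeled nuclei serves as viability/growth readout. Chemicals were applied to MCF-7 cells in eight concentrations for six hours, with fitting in both directions relative to DMSO.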

[10] = biological target: Thyroid hormone receptor alpha (Rattus norvegicus) + Thyroid hormone receptor beta (Rattus norvegicus) (UniProt P18113+P63059); assay: TOX21_TR_LUC_GH3_Antagonist_Followup: Tox21 GH3 Thyroid Hormone Receptor Antagonism Luciferase Follow-Up Assay (AID 2283942)
In short: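 Luminescence read-out (ONE-Glo, 30 min at room temperature) in GH3 reporter cells challenged with 1.0 nM T3 final. Compounds ran at 92 uM to 5nM over 15 concentrations for 24 h; DMSO served as negative control and baseline.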

[11] = biological target: Retinoic acid receptor RXR-alpha (Homo sapiens) (UniProt P19793); assay: TOX21_TR_RXR_BLA_Antagonist_Followup_ratio: Tox21 Thyroid Hormone Receptor beta Retinoid X Receptor alpha (RXRa) Antagonism Beta-lactamase (BLA) Follow-Up Assay, Ratio (AID 2283972)
In short: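 Antagonist mode used GAL4 UAS-driven beta-lactamase in HEK293T cells expressing RXRa, treated for 16 h with compound concentration series. Activity was taken from the blue/green (460:530 nm) ratio of cleaved to uncleaved substrate.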

[12] = TOX21_TR_RXR_BLA_Antagonist_Followup_viability: Viability Assessment in the Tox21 Thyroid Hormone Receptor beta Retinoid X Receptor alpha (RXRa) Antagonism Beta-lactamase (BLA) Follow-Up Assay (AID 2283979)
In short: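 RXRa-bla HEK293T cells (2,500/well, phenol red-free DMEM, 2% charcoal-stripped FBS) were attached 5 h, then exposed to compounds at 11 concentrations in triplicate for 16 h at 37C. Viability measured by CellTiter-Glo ATP luminescence, bidirectional fitting versus DMSO.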

[13] = UKN5_HCS_SBAD2_cell_viability: Viability Assessment in the University of Konstanz (UKN) Leist Lab Neurite Outgrowth Assay in human iPSC-derived immature Dorsal Root Ganglia Neurons (UKN5) (AID 2284056; active = hit-call score of the fitted dose curve at least 0.9, where 1 is the maximum; inactive = score below 0.9)
In short: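 iPSC-derived immature peripheral neurons (SBAD2) seeded on Matrigel with CHIR99021, SU5402 and DAPT, dosed 1 h later for 24 h. Viability from Hoechst H-33342 and calcein-AM live staining, high-content imaging; bidirectional fit versus DMSO.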

[14] = UKN5_HCS_SBAD2_neurite_outgrowth: University of Konstanz (UKN) Leist Lab Neurite Outgrowth Assay in human iPSC-derived immature Dorsal Root Ganglia Neurons (UKN5) (AID 2284070; active = hit-call score of the fitted dose curve at least 0.9, where 1 is the maximum; inactive = score below 0.9); details: actives raise or lower the signal
In short: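 Neurite area from calcein-AM high-content images after 24 h exposure (staining included), with H-33342 for viability, fitted both directions against DMSO. Cells: thawed immature SBAD2 peripheral neurons, 100.000 cells/cm2, with CHIR99021, SU5402, DAPT; dosing 1 h after seeding.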

[15] = UKN2_HCS_IMR90_neural_migration: University of Konstanz (UKN) Leist Lab Neural Crest Cell Migration Assay in human induced IMR90 Pluripotent Stem Cells (UKN2) (AID 2284204; active = hit-call score of the fitted dose curve at least 0.9, where 1 is the maximum; inactive = score below 0.9); details: actives raise or lower the signal
In short: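 Stopper-exclusion migration (cMINC), human iPSC-derived neural crest cells; N2-S + EGF/FGF; compound added 24 h post-stopper removal, 24 h exposure. Readout: calcein-AM/Hoechst 30 min, HCS fluorescence imaging; bidirectional fitting, DMSO baseline.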

[16] = UKN4_HCS_LUHMES_neurite_outgrowth: University of Konstanz (UKN) Leist Lab Neurite Outgrowth Assay in human LUHMES cells (UKN4) (AID 2284206; active = hit-call score of the fitted dose curve at least 0.9, where 1 is the maximum; inactive = score below 0.9); details: actives raise or lower the signal
In short: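 After 24 h compound treatment beginning shortly after replating of 2-day-differentiated LUHMES cells, calcein-AM and H-33342 live staining allowed high-content imaging of neurite area and viability. Fitted bidirectionally against DMSO.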

[17] = UKN4_HCS_LUHMES_cell_viability: Viability Assessment in the University of Konstanz (UKN) Leist Lab Neurite Outgrowth Assay in human LUHMES cells (UKN4) (AID 2284232; active = hit-call score of the fitted dose curve at least 0.9, where 1 is the maximum; inactive = score below 0.9)
In short: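 Viability was read by high-content imaging of calcein-AM/H-33342-stained cells after 24 h toxicant exposure, staining included. Cells: human LUHMES on day 2 of dopaminergic differentiation, dosed shortly after attachment; DMSO baseline, bidirectional curve fitting.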

[18] = UKN2_HCS_IMR90_cell_viability: Viability Assessment in the University of Konstanz (UKN) Leist Lab Neural Crest Cell Migration Assay in human induced IMR90 Pluripotent Stem Cells (UKN2) (AID 2284233; active = hit-call score of the fitted dose curve at least 0.9, where 1 is the maximum; inactive = score below 0.9;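 note: cells exposed to compound for 24 h after a 24 h migration phase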)
In short: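 Viability read as calcein-AM fluorescence by high-content imaging, Hoechst co-stain, 30 min. Human iPSC (IMR90) neural crest cells had migrated 24 h into stopper-defined gaps before 24 h chemical exposure. Fitted bidirectionally relative to DMSO.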

Measured: AC50

Sequence of Cellular tumor antigen p53 (Homo sapiens) (P04637 whole entry, looked up): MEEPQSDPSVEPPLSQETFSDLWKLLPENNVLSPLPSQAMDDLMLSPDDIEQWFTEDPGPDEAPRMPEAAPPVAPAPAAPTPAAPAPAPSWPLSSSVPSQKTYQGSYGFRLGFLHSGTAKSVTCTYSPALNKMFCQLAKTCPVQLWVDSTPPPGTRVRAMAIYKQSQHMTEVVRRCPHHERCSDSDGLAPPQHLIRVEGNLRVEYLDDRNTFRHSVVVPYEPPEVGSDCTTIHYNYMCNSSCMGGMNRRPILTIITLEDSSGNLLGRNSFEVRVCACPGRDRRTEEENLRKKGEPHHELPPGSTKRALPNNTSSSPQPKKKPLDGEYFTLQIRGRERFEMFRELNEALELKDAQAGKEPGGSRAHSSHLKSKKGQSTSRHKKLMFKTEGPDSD
Sequence of Retinoic acid receptor RXR-alpha (Homo sapiens) (P19793 whole entry, looked up, the tested form may be a part): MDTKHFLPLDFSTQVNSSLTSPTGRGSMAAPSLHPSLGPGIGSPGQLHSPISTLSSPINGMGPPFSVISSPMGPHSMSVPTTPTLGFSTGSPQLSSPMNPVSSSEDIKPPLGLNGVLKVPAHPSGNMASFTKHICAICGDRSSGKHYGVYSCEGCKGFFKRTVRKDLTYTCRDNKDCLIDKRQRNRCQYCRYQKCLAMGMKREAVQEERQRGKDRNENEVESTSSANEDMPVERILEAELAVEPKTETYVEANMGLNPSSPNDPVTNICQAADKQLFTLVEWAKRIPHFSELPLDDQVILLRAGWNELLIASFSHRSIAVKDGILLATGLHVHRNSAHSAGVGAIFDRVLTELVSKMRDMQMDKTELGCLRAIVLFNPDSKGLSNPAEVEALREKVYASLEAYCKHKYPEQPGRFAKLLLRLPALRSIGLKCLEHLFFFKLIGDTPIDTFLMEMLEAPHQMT

CC(C)c1c(CN(C)C(C)Cc2ccccc2)n(C)n(-c2ccccc2)c1=O (configuration not stated)
inactive: [1] | [2]

CCCCCBr
inactive: [3] | [4]

Cc1cc(OC(=O)N(C)C)nn1C(=O)N(C)C
inactive: [3] | [4] | [5] | [2]

C[C@@H]1[C@H]2Cc3ccc(O)cc3[C@]1(C)CCN2C
inactive: [3] | [5]

CNCC(=O)c1ccc(O)c(O)c1
inactive: [6] | [3] | [5]

O=NN(CCO)CCO
inactive: [6] | [3] | [2]

CCN(CC)CCN1C(=O)CN=C(c2ccccc2F)c2cc(Cl)ccc21
inactive: [3] | [5]

CCCCCCCCCCn1cc[n+](C)c1
active: [4] 15.5 µM | [2] 45.6 µM and 21.5 µM and 46 µM | [7] 7.88 µM
inactive: [4] | [2]

CCOC(=O)c1cncn1C(C)c1ccccc1 (configuration not stated)
inactive: [6]

CCNCC(O)c1cccc(O)c1 (configuration not stated)
inactive: [6] | [4] | [5] | [2]

CCC(C)Br (configuration not stated)
inactive: [6] | [4] | [5] | [2]

C[C@H](N)[C@H](O)c1ccc(O)c(O)c1
inactive: [6] | [4] | [5] | [2]

N#CCCl
inactive: [3] | [4] | [5] | [2]

NC1CCC(CC2CCC(N)CC2)CC1 (configuration not stated)
inactive: [4]

COc1ccc2c3c1O[C@H]1[C@@H](O)C=C[C@H]4[C@@H](C2)N(C)CC[C@@]341
inactive: [3] | [8] | [9]

CCOC(=O)c1ncn2c1CN(C)C(=O)c1c(I)cccc1-2
inactive: [6] | [3] | [4] | [2]

COP(N)(=S)Oc1ccccc1C(=O)OC(C)C (configuration not stated)
inactive: [6] | [4] | [5] | [2]

O=C1OC2(c3cc(Br)c(O)cc3Oc3c2cc(Br)c(O)[c]3[Hg])c2ccccc21 (configuration not stated)
inactive: [3] | [4] | [2] | [10] | [7] | [11] | [12]

CC(=O)Oc1ccc2c3c1O[C@H]1[C@@H](OC(C)=O)C=C[C@H]4[C@@H](C2)N(C)CC[C@@]341
not listed: [1] | [7] | [8] | [9] | [10] | [11] | [12]
inactive: all other assays above

CC(C)NC(C)Cc1ccc(I)cc1 (configuration not stated)
inactive: [3] | [4] | [5] | [2]

O=P(Cl)(Cl)Cl
inactive: [4] | [5] | [2]

CN[C@@H](C)[C@H](O)c1ccccc1
inactive: [6] | [4] | [5] | [2]

CCc1cc(OC)c(C[C@H](C)N)cc1OC
inactive: [3] | [4] | [5] | [2]

CCN(CC)C(=O)N[C@@H]1C=C2c3cccc4[nH]cc(c34)C[C@@H]2N(C)C1
inactive: [6] | [4] | [5]

CCC(Cl)[N+](=O)[O-] (configuration not stated)
inactive: [6] | [4] | [5] | [2]

Oc1ccc2c3c1O[C@H]1[C@@H](O)CC[C@@]4(O)[C@@H](C2)N(CC2CCC2)CC[C@]314
inactive: [6] | [3] | [5] | [2]

OC(Cn1cncn1)(c1ccc(F)cc1)c1ccccc1F (configuration not stated)
inactive: [3] | [4] | [8]

CCC1(C)CC(=O)NC(=O)C1
inactive: [1] | [2]

CC1CCCC1
inactive: [6] | [4] | [2]

CC(=O)[C@@]1(O)CC[C@H]2[C@@H]3CCC4=CC(=O)CC[C@]4(C)C3(F)[C@@H](O)C[C@@]21C (some centres not stated)
inactive: [3] | [5]

CCCC(C)(COC(N)=O)COC(=O)NC1CC1 (configuration not stated)
inactive: [6] | [4] | [5]

O=C=NC1CCCCC1
inactive: [3] | [4] | [5] | [2]

COc1ccc2c3c1O[C@H]1[C@H](O)CC[C@H]4[C@@H](C2)N(C)CC[C@@]341
inactive: [6] | [3] | [5] | [2]
